Assay results as given in PubChem BioAssay (EPA / NIEHS).
Where “and” joins values, the source holds several entries; their conditions need not be identical. Equal entries are not always repeated. Results filed as inconclusive are left out. Calls of active or inactive are those of the source. The calls were made as follows, unless noted: active = hit-call score of the fitted dose curve at least 0.9, where 1 is the maximum; inactive = score below 0.9.

Legend:
DIO1 (gene 1733) = assay: CCTE_GLTED_hDIO1: CCTE's human Deiodinase 1 (DIO1) Inhibition Assay, Great Lakes Toxicology and Ecology Division (GLTED) Lab (AID 2283987; active = hit-call score of the fitted dose curve at least 0.9, where 1 is the maximum;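 also: isolated human DIO1 enzyme in a cell-free setup rather than cells; enzyme activity read as free iodide liberated from substrate via Sandell-Kolthoff colorimetry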)
Outline: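 Steps: human DIO1 enzyme plus test chemical, 3 h incubation; free iodide then quantified in a second Sandell-Kolthoff step by absorbance. DMSO served as negative control and baseline.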

[1] = molecular target: Nucleoli Translocation, AR (gene 367) (UniProt P10275); assay: UPITT_HCI_U2OS_AR_TIF2_Nucleoli_Antagonist: University of Pittsburgh U2OS Androgen Receptor-Transcriptional Intermediary Factor 2 (AR-TIF2) Antagonism High Content Imaging Assay for Nucleoli Translocation (AID 2283997; active = hit-call score of the fitted dose curve at least 0.9, where 1 is the maximum)
Nucleoli Translocation, AR (gene 367), sequence (P10275 whole entry, looked up): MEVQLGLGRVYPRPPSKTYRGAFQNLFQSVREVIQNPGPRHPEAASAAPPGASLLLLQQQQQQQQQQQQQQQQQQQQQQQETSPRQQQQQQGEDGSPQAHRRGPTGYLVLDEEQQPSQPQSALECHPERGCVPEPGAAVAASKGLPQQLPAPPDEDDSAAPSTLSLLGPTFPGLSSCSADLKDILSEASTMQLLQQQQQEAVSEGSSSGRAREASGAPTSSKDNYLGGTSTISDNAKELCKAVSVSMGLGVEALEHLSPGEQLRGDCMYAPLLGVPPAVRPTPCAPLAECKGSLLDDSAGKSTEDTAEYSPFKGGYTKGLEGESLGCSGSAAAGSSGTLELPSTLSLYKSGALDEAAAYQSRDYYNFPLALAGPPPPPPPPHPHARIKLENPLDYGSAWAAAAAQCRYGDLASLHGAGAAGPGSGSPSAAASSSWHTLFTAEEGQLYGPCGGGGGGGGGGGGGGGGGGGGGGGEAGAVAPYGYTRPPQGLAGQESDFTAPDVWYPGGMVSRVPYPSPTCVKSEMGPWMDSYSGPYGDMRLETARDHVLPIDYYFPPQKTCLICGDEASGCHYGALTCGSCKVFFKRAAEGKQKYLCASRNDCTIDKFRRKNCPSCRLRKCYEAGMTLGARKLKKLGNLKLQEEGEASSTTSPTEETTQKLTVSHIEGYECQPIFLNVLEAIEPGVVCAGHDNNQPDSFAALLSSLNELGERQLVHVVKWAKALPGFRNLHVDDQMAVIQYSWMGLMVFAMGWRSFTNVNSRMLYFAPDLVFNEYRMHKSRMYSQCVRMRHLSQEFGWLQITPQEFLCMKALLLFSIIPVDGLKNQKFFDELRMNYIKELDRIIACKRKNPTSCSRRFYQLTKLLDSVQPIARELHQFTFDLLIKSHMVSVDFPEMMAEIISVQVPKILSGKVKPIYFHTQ
Outline: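 U2OS cells expressing RFP-tagged human AR and GFP-tagged TIF2 were imaged by high-content fluorescence microscopy for red AR signal in the nucleolar region. Compounds were screened at 20 uM final (0.2% DMSO), with activity fitted relative to DHT as baseline.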

[2] = CCTE_Harrill_HTTr_Viability_MCF7: CCTE's 6-hour Cell Viability Assessment for the High-Throughput Transcriptomics (HTTr) Platform, in MCF-7 cells cultured in DMEM + 10% fetal bovine serum, Harrill Lab (AID 2284010)
Outline: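 Membrane integrity was scored by high-content imaging of propidium iodide dye exclusion after a 6 h exposure across an eight-point dilution series. Data were fitted bidirectionally relative to DMSO as negative control and baseline.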

[3] = CCTE_Shafer_MEA_acute_spike_number: CCTE's Neural Acute Assay for Total Number of Spikes, Shafer Lab (AID 2284008);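 as to AC50: curve fitted for decrease in spike count so AC50 reflects inhibitors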
Outline: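 Rat cortical cultures, DIV 13/15, 37 C. 40 min baseline rec, cpd 0.03-40 uM, 40 min post-dose rec. Band-pass 300-5000 Hz, spike threshold 8x rms; % change in spike count per well, DMSO neg ctrl, loss-of-signal fit.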

[4] = CCTE_Shafer_MEA_acute_firing_rate_mean: CCTE's Neural Acute Assay for Mean Firing Rate, Shafer Lab (AID 2284009);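 also: analyzed for loss of signal so actives lower firing rate relative to DMSO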
Outline: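 Read-out: well-mean spike rate (spikes/recording length/electrodes), % change from 40 min pre-dose baseline to 40 min with compound. Rat cortical cultures, DIV 13 or 15, 37 C; 0.03-40 uM; DMSO as negative control.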

[5] = CCTE_Shafer_MEA_acute_burst_number: CCTE's Neural Acute Assay for Single-Electrode Bursts, Shafer Lab (AID 2284013)
Outline: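 Rat cortical cultures, DIV 13/15; 40 min baseline, then 40 min with compound 0.03-40 uM, 37 C. Spikes: 300-5000 Hz band-pass, threshold 8x rms noise. Readout = % change in single-electrode bursts vs baseline, loss-of-signal fit.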

[6] = CCTE_Shafer_MEA_acute_burst_duration_mean: CCTE's Neural Acute Assay for Mean Burst Duration, Shafer Lab (AID 2284014);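 also: hits are decreases in mean burst duration relative to DMSO controls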
Outline: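 Primary rat cortical neurons on 16-electrode MEA wells, treated on DIV 13 or 15 with compound (0.03-40 uM; ≥3 wells each). 40-min baseline and 40-min exposure recordings at 37 C; percent change in mean burst duration per well versus DMSO.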

[7] = CCTE_Shafer_MEA_acute_per_burst_spike_number_mean: CCTE's Neural Acute Assay for Average Number of Spikes Per Burst, Shafer Lab (AID 2284015);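 also: hits are decreases in mean spikes per burst versus baseline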
Outline: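 Rat primary cortical neurons on 48-well MEAs (DIV 13 or 15) were treated with 0.03-40 uM compound at 37 C. Mean spikes per burst over 40 min were recorded before and after exposure and expressed as percent change from baseline, relative to DMSO.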

[8] = CCTE_Shafer_MEA_acute_interburst_interval_mean: CCTE's Neural Acute Assay for Mean Interburst Interval, Shafer Lab (AID 2284016);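 also: percent change of mean interburst interval versus each well's own pre-dose baseline; curves fitted for decrease in interburst interval relative to DMSO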
Outline: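 Rat primary cortical neurons on 48-well MEAs at DIV 13 or 15 were exposed acutely to 0.03-40 uM. Spikes detected at 8x rms noise, 37 C. Mean interburst interval from 40 min recordings expressed as percent change from 40 min pre-treatment baseline.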

[9] = CCTE_Shafer_MEA_acute_burst_percentage_mean: CCTE's Neural Acute Assay for Percentage of Spikes in a Burst, Shafer Lab (AID 2284017);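 as to AC50: curve fitted for loss of signal so potency reflects decreased burst percentage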
Outline: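 Primary rat cortical neurons on 48-well MEA plates, treated on DIV 13 or 15 at 0.03-40 uM. Spikes detected at 8x rms noise at 37C; percent change from 40-min baseline to 40-min post-dose recording, fitted versus DMSO.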

[10] = CCTE_Shafer_MEA_acute_burst_percentage_std: CCTE's Neural Acute Assay for Standard Deviation of Burst Percentage, Shafer Lab (AID 2284018);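 also: fitted in the negative direction so actives lower burst percentage SD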
Outline: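 Primary rat cortical neurons on 16-electrode MEA wells were recorded 40 min at baseline (DIV 13 or 15), then 40 min after compound (0.03-40 uM), at 37 C. Well value is SD across electrodes of spikes-in-bursts/total spikes; endpoint is percent change, DMSO-referenced.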

[11] = molecular target: Nucleoli Translocation, AR (gene 367) (UniProt P10275); assay: UPITT_HCI_U2OS_AR_TIF2_Nucleoli_Agonist: University of Pittsburgh U2OS Androgen Receptor-Transcriptional Intermediary Factor 2 (AR-TIF2) Agonism High Content Imaging Assay for Nucleoli Translocation (AID 2283998; active = hit-call score of the fitted dose curve at least 0.9, where 1 is the maximum)
Outline: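 RFP-AR / GFP-TIF2 cells; cpds diluted in serum-free medium; single-point screen 20 uM final (0.2% DMSO), actives confirmed in triplicate; conc-response 0.195–50 uM final (0.5% DMSO). Readout: nucleolar red fluorescence, positive direction vs DMSO.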

[12] = molecular target: Ratio of Nucleoli Translocation and Cytoplasm, AR (gene 367) (UniProt P10275); assay: UPITT_HCI_U2OS_AR_TIF2_Nucleoli_Cytoplasm_Ratio_Agonist: University of Pittsburgh U2OS Androgen Receptor-Transcriptional Intermediary Factor 2 (AR-TIF2) Agonism High Content Imaging Assay for Ratio of Nucleoli Translocation and Cytoplasm (AID 2284000; active = hit-call score of the fitted dose curve at least 0.9, where 1 is the maximum;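 also: hits raise the red nucleolar to cytoplasm ratio above vehicle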)
Ratio of Nucleoli Translocation and Cytoplasm, AR (gene 367), sequence (P10275 whole entry, looked up): as above
Outline: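 U2OS cells expressing RFP-tagged human AR and GFP-tagged TIF2 were imaged by high-content fluorescence microscopy. The endpoint is the ratio of nucleolar to cytoplasmic red fluorescence, fitted for gain of signal relative to DMSO. Concentration-response spanned 0.195 to 50 uM final (0.5% DMSO).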

[13] = molecular target: Ratio of Nucleoli Translocation and Cytoplasm, AR (gene 367) (UniProt P10275); assay: UPITT_HCI_U2OS_AR_TIF2_Nucleoli_Cytoplasm_Ratio_Antagonist: University of Pittsburgh U2OS Androgen Receptor-Transcriptional Intermediary Factor 2 (AR-TIF2) Antagonism High Content Imaging Assay for Ratio of Nucleoli Translocation and Cytoplasm (AID 2283999; active = hit-call score of the fitted dose curve at least 0.9, where 1 is the maximum;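 also: antagonists lower the DHT-driven ratio of nucleolar to cytoplasmic red signal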)
Outline: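 U2OS cells expressing RFP-tagged human AR and GFP-tagged TIF2; compounds tested at 20 uM final (0.2% DMSO) in primary screen, 0.195–50 uM (0.5% DMSO) for concentration response. Readout: nucleolar-to-cytoplasmic red fluorescence ratio by high-content imaging, fitted relative to DHT.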

[14] = CCTE_Harrill_HTTr_CellCount_MCF7: CCTE's Cell Proliferation Assessment for the High-Throughput Transcriptomics (HTTr) Platform, Harrill Lab (AID 2284012; active = hit-call score of the fitted dose curve at least 0.9, where 1 is the maximum;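 also: cells exposed to compound for six hours; intended direction is loss of nuclei count meaning fewer cells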)
Outline: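 MCF-7 cells were exposed for 6 h to an eight-point dilution series; Hoechst-labeled nuclei were counted by high content imaging. Curves were fitted bidirectionally against DMSO as negative control and baseline, with signal loss indicating reduced cell count.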

[15] = CCTE_Simmons_MITO_basal_resp_rate: CCTE's HepG2 Seahorse XF Respirometric Screening Assay at Basal Respiratory State, Simmons Lab (AID 2284001); settings: actives raise or lower the signal
Outline: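 HepG2 cells were given test chemicals at 7 concentrations, 125 nM to 100 uM final, and oxygen consumption rate was read every 6 min (3 min mix, 3 min measure) over 72 min. Basal-phase OCR was fitted bidirectionally against DMSO.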

[16] = CCTE_Simmons_MITO_max_resp_rate: CCTE's HepG2 Seahorse XF Respirometric Screening Assay at Maximal Respiratory State [uncoupled], Simmons Lab (AID 2284002); settings: actives raise or lower the signal
Outline: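 HepG2, Seahorse XF96, maximal OCR post-FCCP. Cpd 125 nM–100 uM final (7 conc), n=3 biological. Kinetic reads every 6 min (3 min mix/3 min measure) over 72 min; fit bidirectional vs DMSO.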

[17] = CCTE_Simmons_MITO_inhib_resp_rate: CCTE's HepG2 Seahorse XF Respirometric Screening Assay at Inhibited Respiratory State [full ETC block], Simmons Lab (AID 2284006); settings: actives raise or lower the signal
Outline: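 HepG2 cells on Seahorse XF96; oxygen consumption measured after test compound, then FCCP, then rotenone/antimycin A injections over 72 min. Test chemicals at 7 concentrations, 125 nM–100 uM final. OCR fitted bidirectionally versus DMSO.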

[18] = CCTE_Simmons_MITO_viability: CellTiter-Glo Viability Assessment for CCTE's HepG2 Seahorse XF Respirometric Screening Assay [post-hoc], Simmons Lab (AID 2284007; active = hit-call score of the fitted dose curve at least 0.9, where 1 is the maximum)
Outline: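 HepG2 cells from the Seahorse XF respirometry run were exposed 90 min to a 7-point series, 125 nM–100 uM final, DMSO vehicle; ATP content then read by luciferase luminescence. Three biological replicates, technical singles; loss of signal fitted versus DMSO.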

[19] = CCTE_Harrill_HTTr_Apoptosis_MCF7: CCTE's 6-hour Apoptosis Assessment for the High-Throughput Transcriptomics (HTTr) Platform, in MCF-7 cells cultured in DMEM + 10% fetal bovine serum, Harrill Lab (AID 2284011)
Outline: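 Read-out: CellEvent Caspase 3/7 Green signal by high content imaging, gain-of-signal indicating apoptosis. MCF-7 cells, DMEM + 10% FBS, eight-point dilution series, 6 h exposure. Curves fitted bidirectionally relative to DMSO negative control.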

Measured: AC50

COC(=O)C(F)(F)C(F)(F)OC(F)(C(F)(F)F)C(F)(F)OC(F)=C(F)F (stereo unspecified)
active: DIO1 (gene 1733) 0.494 µM

Clc1ccc(Oc2ccccc2)cc1
inactive: [1] | [2]

Nc1ccc(Cl)cc1
inactive: [2]

CC(C)(C)c1ccccc1OP(=O)(Oc1ccccc1)Oc1ccccc1
active: [3] 1.33 µM | [4] 1.33 µM | [5] 1.23 µM | [7] 7.23 µM | [9] 6.79 µM | [10] 5 µM
inactive: [6] | [8]

CCCCOCCOP(=O)(OCCOCCCC)OCCOCCCC
inactive: [2]

Cc1ccc([N+](=O)[O-])cc1C
inactive: [2]

CCNc1nc(Cl)nc(NC(C)(C)C)n1
inactive: [1] | [11] | [12] | [2]

c1cc2c3c(cccc3c1)CC2
inactive: [1] | [13] | [12] | [2] | [14]

ClC(Cl)(Cl)c1ccccc1
not listed: DIO1 (gene 1733) | [1] | [11] | [12] | [13]
inactive: all other assays above

CCCCCCCc1ccc(O)cc1
inactive: [17] | [2]
active: DIO1 (gene 1733) 77 µM | [1] 60.7 µM | [11] 19.2 µM | [13] 79.6 µM | [12] 28.9 µM | [15] 40.4 µM | [16] 27.6 µM

CC(Cl)(Cl)C(=O)O
inactive: [3] | [4] | [2] | [19] | [14] | [5] | [6] | [7] | [8] | [9] | [10]

COCCOCCO
inactive: [3] | [4] | [2] | [5] | [6] | [7] | [8] | [9] | [10]

ClC(Cl)=C(c1ccc(Cl)cc1)c1ccccc1Cl
active: [1] 50 µM and 9.92 µM
inactive: [11] | [13] | [12] | [2] | [19]

Nc1ccc2ccccc2c1
inactive: [2] | [14] | [5] | [6] | [7] | [8] | [9] | [10]
active: [3] 0.109 µM | [4] 0.109 µM

CCOP(=S)(Oc1ccc([N+](=O)[O-])cc1)c1ccccc1 (stereo unspecified)
inactive: [2] | [14] | [5] | [6] | [7] | [8] | [9] | [10]
active: [3] 24.9 µM | [4] 25 µM

CCCCC(CC)COP(=O)(Oc1ccccc1)Oc1ccccc1 (stereo unspecified)
active: [3] 15 µM | [4] 15 µM | [9] 23.7 µM | [10] 15 µM
not listed: DIO1 (gene 1733) | [15] | [16] | [17] | [18]
inactive: all other assays above

O=P(OCC(Br)CBr)(OCC(Br)CBr)OCC(Br)CBr (stereo unspecified)
inactive: [1] | [11] | [13] | [12] | [2] | [14]

[N-]=[N+]=[N-]
active: [16] 50 µM
not listed: DIO1 (gene 1733) | [18] | [19]
inactive: all other assays above
